Measured values taken from ChEMBL document CHEMBL3988442, “University of Dundee, Small-Polar-MMV Screening Library” (2021).

Columns and labels:
[1] = biological target: T1, Aspartate--tRNA(Asp/Asn) ligase (Mycobacterium tuberculosis (strain ATCC 25618 / H37Rv)) (UniProt P9WFW3); experiment: Assay for Asp RNA synthetase-1 from Mycobacterium tuberculosis; type: functional; design: scale not given: direction of the effect not stated beside the values; conditions: 30 µM; also: in the data most compounds retested in dose-response had high values
T1 sequence (whole entry): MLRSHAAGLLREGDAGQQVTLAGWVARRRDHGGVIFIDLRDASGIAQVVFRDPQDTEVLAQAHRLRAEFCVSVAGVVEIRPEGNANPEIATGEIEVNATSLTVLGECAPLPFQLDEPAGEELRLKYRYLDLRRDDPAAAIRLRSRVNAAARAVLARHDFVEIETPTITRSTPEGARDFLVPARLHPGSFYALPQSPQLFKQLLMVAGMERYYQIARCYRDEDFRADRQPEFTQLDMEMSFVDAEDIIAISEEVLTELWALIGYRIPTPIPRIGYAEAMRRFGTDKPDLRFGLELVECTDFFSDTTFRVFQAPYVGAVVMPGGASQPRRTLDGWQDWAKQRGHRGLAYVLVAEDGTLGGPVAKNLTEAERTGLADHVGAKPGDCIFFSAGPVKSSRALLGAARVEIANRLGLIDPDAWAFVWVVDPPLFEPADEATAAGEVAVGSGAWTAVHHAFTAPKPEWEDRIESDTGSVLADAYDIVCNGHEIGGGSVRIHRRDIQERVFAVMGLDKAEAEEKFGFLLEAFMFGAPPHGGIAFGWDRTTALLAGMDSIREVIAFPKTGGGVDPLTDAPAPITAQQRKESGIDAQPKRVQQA

[2] = biological target: Shiga toxin 2 (Escherichia coli O157:H7) (UniProt P09385+P09386); experiment: E. coli 0.157:H7 Shiga Toxin SOP - stx2 screening assay; type: functional; design: scale not given: direction of the effect not stated beside the values; conditions: 30 µM

| SMILES | Percent Effect [1] [%] | Percent Effect [2] [%] |
| --- | --- | --- |
| COc1ccc(S(=O)(=O)N2CCCC3(CCCN3S(C)(=O)=O)C2)cc1 (configuration not stated) | -2.13 | 0.605 |
| Cc1ccc(N2CCCc3sc(C(=O)NCc4cccnc4)nc32)nn1 | -2.44 | -41.7 |
| COc1cccc(S(=O)(=O)N2CCC(O)(CN(C)C)C2)c1 (configuration not stated) | -0.221 | 11.2 |
| CC(C)c1cc(CNC(=O)N2CCC(Cc3cnn(C)c3)C2)on1 (configuration not stated) | -3.72 | 11 |
| O=C(c1cnccn1)N1CCc2ncnc(-c3cccnc3)c2CC1 | -2.48 | -12.4 |
| CCS(=O)(=O)N1CCC2(CC1)CC(Oc1ccccn1)CO2 (configuration not stated) | -0.51 | 0.988 |
| Cc1nnc(N2C[C@@H](OCCCn3cccn3)[C@H]3OCCC[C@H]32)s1 | -3.42 | -13.8 |
| CN(C(=O)Cc1ccc(NC(=O)NC2CCC2)cc1)c1ccccc1 | -0.27 | -9.88 |
| CC(C)Oc1ncnc2c1CCN(C(=O)c1cccn1C)CC2 | -1.46 | -10.4 |
| CCCc1c(C(=O)NC2CCCC2)nnn1-c1ccc(OC)cc1 | -1.57 | -4.2 |
| CCOC(=O)[C@]12CCCN(Cc3ccco3)C[C@H]1CN(CCN(C)C)C2 | 4.07 | -6.83 |
| O=C(CCc1cscn1)N1CCCC1c1noc(C2CC2)n1 (configuration not stated) | -1.43 | 22.4 |
| Cc1ccc(C(=O)N2CCC(Oc3ccc(F)cc3F)CC2)c(=O)[nH]1 | -4.97 | 30.4 |
| O=c1[nH]c(CCN2CCCC(Cn3cncn3)C2)nc2ccccc12 (configuration not stated) | -3.23 | -25.8 |
| Cc1cn2nc(N3CCCC3CC(C)(C)C)sc2n1 (configuration not stated) | 1.06 | 22.9 |
| Cc1ccc(NC2CCN(C(=O)Cc3csc(C)n3)CC2)nn1 | 4.42 | 17.7 |
| O=C(CSC1=NS(=O)(=O)c2cc(F)ccc2N1)Nc1cccc(Cl)c1 | 4.04 | -1.14 |
| Cc1cc(N(C)Cc2noc(C)n2)n2nc(C)c(C)c2n1 | -0.251 | -8.78 |
| O=C(CN1CC(n2cccn2)C1)NCCCc1ccccc1 | 0 | -22.1 |
| CCc1csc(C2CCCN(C(=O)c3ccnc(N(C)C)c3)C2)n1 (configuration not stated) | 1.86 | -14.7 |
| CN1[C@@H](C(=O)NCC2CC2)C[C@@H]2CN(Cc3ccco3)C[C@@H]21 | 2.69 | -1.45 |
| Cc1cc(NC(=O)C(C)N2CCCN(c3nccs3)CC2)on1 (configuration not stated) | -2.75 | 4.75 |
| Cc1nc(CN2CCN(C(=O)c3cc(C4CC4)on3)CC2)cs1 | -5.68 | 24.9 |

| SMILES | Percent Effect [1] [%] | Percent Effect [2] [%] |
| --- | --- | --- |
| Cc1nc(C)n(CC2CCCN2Cc2cc(C)on2)n1 (configuration not stated) | 8.96 | 8.12 |
| CNc1cc(N2CCCC2CNCc2cnc(C)cn2)ncn1 (configuration not stated) | -0.989 | -46 |
| CCn1nnc2c1C(COC)CN(Cc1ccsc1)C2 (configuration not stated) | -1.23 | -3.86 |
| Cc1nc(Nc2ncccn2)cc(C2CCCN2C2CCOCC2)n1 (configuration not stated) | 2.13 | -0.835 |
| Cc1cc(S(=O)(=O)NCc2cccc(C(=O)N3CCCC3)c2)c(C)s1 | 2.16 | 5.68 |
| Cc1cccc(CCC(=O)N2CCOCC2c2c(C)n[nH]c2C)c1 (configuration not stated) | 3.91 | -16.7 |
| CN(C)S(=O)(=O)c1ccc(OCCNCCn2cccn2)cc1 | -6.56 | -13.8 |
| O=C(NCc1ccccc1-n1cccn1)N1CCN2CCCCC2C1 (configuration not stated) | -6.8 | 3.68 |
| CN(Cc1ccccc1)CC(O)Cn1cnc2ccsc2c1=O (configuration not stated) | -1.75 | -2.3 |
| O=C(c1cncc(Br)c1)N1CCC(O)(Cn2ccc3ccncc32)CC1 | 3.38 | -12.7 |
| c1csc(-c2nc(CNC3CCc4ncnn4C3)co2)c1 (configuration not stated) | 1.3 | -1.44 |
| CCOc1ccc(CN2CCN(C(=O)c3ccc(C)n3C)CC2)cc1 | 2.42 | 8.86 |
| COCCn1nc(C(=O)N2CCCC2c2cccc(F)c2)ccc1=O (configuration not stated) | 2.11 | 1.07 |
| CCOC(=O)C1CCN(C(=O)Cn2ccc3cc(Br)ccc32)CC1 | -2.06 | -21.9 |
| CC(=O)NCC(=O)N1C[C@H](OCc2cccnc2)[C@H]2COC[C@H]21 | -1.31 | -22.3 |
| CCC(C)(C)NC(=O)Cn1nc(C)nc1-c1cccc(C)c1 | 1.4 | 5.46 |
| CNc1cncc(C2CCCN2Cc2ccccc2OCC(=O)O)n1 (configuration not stated) | 4.48 | 3.64 |
| CCc1cc(=O)[nH]c2nnc(SCC(=O)OC)n12 | -8.74 | -6.54 |
| CSc1ccc(CNC(c2ccccc2)c2nccn2C)cc1 (configuration not stated) | 3.61 | -1.22 |
| CC(C(=O)NCc1ccnc(N(C)C)c1)n1cncn1 (configuration not stated) | 0.0335 | -9.74 |
| Cc1cn(CC(=O)NC2CCN(C(=O)C3CC3)CC2)c2ccccc12 | 2.13 | 6.97 |
| Cn1cccc1C(CNC(=O)c1ccc(F)cc1F)N1CCCCCC1 (configuration not stated) | 1.24 | -33.8 |
| CNC(=O)COc1ccccc1CNC1CCc2ncnn2C1 (configuration not stated) | -0.833 | -29.9 |
